Test in all cases: DAPPL (digital affinity profiling via proximity ligation, sequencing); 10 mM Tris-HCl pH 7.5, 50 mM NaCl, 1 mM DTT, 4% glycerol, room temperature, 30 min; GST-TFs on glutathione beads, 16-mer random dsDNA library, 0.1% formaldehyde crosslink after washing; high values mean tight binding
Holding throughout (settings): protein: recombinant; tags: N-terminal GST; dsDNA, one strand shown

One experiment concerns the target T1, GABPA (Homo sapiens, UniProt Q06546 1-454).
T1 sequence: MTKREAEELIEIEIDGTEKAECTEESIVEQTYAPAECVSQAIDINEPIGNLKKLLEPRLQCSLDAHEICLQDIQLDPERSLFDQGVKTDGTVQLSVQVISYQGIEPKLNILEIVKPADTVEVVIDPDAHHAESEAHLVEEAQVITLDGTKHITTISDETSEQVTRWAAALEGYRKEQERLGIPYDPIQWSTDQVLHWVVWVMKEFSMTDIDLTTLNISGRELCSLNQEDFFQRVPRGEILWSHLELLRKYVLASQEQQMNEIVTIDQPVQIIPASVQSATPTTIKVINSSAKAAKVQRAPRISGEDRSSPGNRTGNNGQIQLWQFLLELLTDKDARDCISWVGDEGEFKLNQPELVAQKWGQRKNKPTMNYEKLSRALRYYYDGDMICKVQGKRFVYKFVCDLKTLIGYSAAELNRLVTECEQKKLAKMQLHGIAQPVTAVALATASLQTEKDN
In a few lines:
(§1)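 Binding signal is defined as a hexamer's read frequency for one factor over its frequency for the tag-only sample. To obtain reads, GST-fused human transcription factors were expressed in yeast, captured on glutathione beads, barcoded with DNA and pooled with that sample. Pools met 200 nmole of a 16-mer random double-stranded DNA library in Tris/NaCl/DTT/glycerol buffer for 30 min at room temperature before washing, 0.1% formaldehyde crosslinking, proximity ligation (BsaI/T4 ligase, 1 h, 37 °C), PCR and Illumina NextSeq500 sequencing.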

In a further experiment the target is T2, ERG (Homo sapiens, UniProt P11308 1-479).
T2 sequence: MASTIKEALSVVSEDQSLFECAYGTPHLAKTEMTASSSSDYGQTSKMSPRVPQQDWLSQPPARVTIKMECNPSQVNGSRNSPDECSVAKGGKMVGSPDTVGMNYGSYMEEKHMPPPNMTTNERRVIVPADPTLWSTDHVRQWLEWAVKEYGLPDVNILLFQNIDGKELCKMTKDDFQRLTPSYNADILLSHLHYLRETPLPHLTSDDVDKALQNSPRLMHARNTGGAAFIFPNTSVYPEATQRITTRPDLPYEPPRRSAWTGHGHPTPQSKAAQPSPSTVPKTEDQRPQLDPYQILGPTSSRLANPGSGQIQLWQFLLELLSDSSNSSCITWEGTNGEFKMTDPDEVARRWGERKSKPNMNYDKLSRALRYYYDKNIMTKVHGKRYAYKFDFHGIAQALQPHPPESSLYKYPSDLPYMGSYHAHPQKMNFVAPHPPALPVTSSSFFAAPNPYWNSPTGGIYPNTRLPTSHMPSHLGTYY
In a few lines: as §1

The target of the next experiment is ELF1 (Homo sapiens, UniProt P32519 1-619). Put shortly:
as §1

For the next experiment, the target named is T3, SPIC (Homo sapiens, UniProt Q8N5J4 1-248).
T3 sequence: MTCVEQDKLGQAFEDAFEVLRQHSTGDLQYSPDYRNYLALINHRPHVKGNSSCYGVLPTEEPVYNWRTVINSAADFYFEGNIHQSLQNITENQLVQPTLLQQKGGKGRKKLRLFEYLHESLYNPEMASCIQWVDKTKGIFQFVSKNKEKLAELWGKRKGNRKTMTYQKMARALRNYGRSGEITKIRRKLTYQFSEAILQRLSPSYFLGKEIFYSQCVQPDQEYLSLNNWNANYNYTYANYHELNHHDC
Put shortly:
as §1

Another experiment addresses ELF4 (Homo sapiens, UniProt Q99607 1-663). Put shortly:
as §1

The target in a further experiment is T4, ELK4 (Homo sapiens, UniProt P28324-2 1-405).
T4 sequence: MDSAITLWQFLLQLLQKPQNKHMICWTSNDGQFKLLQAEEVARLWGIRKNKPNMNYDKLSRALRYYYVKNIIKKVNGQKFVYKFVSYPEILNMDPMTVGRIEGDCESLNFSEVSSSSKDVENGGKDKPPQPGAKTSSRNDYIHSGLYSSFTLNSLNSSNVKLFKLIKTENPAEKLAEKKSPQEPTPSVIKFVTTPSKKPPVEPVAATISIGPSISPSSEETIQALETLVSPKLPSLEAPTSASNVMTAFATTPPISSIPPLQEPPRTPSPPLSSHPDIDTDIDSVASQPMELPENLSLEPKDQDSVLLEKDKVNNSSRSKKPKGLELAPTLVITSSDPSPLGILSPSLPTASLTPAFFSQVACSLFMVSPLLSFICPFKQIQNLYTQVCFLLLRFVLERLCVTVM
In a few lines:
as §1

Another experiment concerns the target T5, ETV2 (Homo sapiens, UniProt O00321 1-342).
T5 sequence: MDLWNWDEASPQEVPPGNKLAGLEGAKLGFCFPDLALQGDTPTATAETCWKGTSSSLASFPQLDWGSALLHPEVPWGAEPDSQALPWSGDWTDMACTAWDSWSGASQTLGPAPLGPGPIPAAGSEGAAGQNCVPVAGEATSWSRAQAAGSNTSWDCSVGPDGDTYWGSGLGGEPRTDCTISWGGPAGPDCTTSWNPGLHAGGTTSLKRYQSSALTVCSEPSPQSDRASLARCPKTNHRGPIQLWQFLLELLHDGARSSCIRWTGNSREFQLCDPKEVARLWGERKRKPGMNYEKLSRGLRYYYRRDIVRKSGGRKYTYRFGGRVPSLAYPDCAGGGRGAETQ
Put shortly: as §1

The target of another experiment is ETV1 (Homo sapiens, UniProt P50549 1-477). In a few lines: as §1
Chain of ETV1 (P50549 whole entry): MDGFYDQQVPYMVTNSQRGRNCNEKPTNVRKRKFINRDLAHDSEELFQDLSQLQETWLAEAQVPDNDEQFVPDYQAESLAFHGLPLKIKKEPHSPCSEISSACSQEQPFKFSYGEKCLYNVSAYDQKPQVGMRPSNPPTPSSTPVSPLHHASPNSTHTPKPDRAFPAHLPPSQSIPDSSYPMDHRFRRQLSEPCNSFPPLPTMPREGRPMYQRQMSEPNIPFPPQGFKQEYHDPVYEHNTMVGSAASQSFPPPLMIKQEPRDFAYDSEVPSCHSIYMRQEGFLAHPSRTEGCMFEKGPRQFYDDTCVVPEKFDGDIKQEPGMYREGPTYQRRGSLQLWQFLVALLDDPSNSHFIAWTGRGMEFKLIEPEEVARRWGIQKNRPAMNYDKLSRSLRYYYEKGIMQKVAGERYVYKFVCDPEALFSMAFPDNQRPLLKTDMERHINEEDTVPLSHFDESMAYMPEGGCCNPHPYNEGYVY
The target of the next experiment is T6, ETV3L (Homo sapiens, UniProt Q6ZN32 1-361).
T6 sequence: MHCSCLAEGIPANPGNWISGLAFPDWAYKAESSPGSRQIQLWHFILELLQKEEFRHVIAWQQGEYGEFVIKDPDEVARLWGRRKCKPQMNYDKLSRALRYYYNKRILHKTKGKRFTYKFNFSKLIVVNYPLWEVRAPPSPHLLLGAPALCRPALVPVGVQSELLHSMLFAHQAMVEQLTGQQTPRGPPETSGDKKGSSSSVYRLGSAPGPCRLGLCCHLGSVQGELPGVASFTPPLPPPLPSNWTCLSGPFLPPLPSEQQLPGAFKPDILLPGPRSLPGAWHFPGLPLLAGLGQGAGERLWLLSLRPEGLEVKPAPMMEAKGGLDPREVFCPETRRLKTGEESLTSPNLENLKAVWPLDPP
Put shortly: as §1

Another experiment addresses T7, SPDEF (Homo sapiens, UniProt O95238 1-335).
T7 sequence: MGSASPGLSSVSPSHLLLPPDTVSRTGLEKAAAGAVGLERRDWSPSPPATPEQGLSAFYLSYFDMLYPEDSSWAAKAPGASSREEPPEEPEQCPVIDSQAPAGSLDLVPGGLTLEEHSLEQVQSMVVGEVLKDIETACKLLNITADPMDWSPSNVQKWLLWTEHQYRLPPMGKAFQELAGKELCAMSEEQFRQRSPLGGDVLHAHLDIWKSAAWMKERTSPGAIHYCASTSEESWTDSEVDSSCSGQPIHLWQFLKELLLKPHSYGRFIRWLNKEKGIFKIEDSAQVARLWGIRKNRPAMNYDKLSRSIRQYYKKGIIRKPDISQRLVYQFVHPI
In a few lines:
as §1

The target of another experiment is T8, ETV3 (Homo sapiens, UniProt P41162-2 1-143).
T8 sequence: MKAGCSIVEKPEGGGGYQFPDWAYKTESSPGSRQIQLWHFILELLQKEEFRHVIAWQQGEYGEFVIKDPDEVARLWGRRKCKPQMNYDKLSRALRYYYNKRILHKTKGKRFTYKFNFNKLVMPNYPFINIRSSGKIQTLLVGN
In a few lines:
as §1

For the next experiment, the target named is SPIB (Homo sapiens, UniProt Q01892 1-262). In a few lines: as §1
Chain of SPIB (Q01892 whole entry): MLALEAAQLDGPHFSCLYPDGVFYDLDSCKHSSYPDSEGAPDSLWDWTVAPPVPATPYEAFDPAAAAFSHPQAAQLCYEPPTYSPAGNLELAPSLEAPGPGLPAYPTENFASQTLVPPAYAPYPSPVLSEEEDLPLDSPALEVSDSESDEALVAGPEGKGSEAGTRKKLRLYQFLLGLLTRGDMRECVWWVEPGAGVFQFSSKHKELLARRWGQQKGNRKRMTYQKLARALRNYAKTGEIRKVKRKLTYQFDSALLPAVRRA
For another experiment, the target named is CRX (Homo sapiens, UniProt O43186 1-299). In a few lines: as §1
Chain of CRX (O43186 whole entry): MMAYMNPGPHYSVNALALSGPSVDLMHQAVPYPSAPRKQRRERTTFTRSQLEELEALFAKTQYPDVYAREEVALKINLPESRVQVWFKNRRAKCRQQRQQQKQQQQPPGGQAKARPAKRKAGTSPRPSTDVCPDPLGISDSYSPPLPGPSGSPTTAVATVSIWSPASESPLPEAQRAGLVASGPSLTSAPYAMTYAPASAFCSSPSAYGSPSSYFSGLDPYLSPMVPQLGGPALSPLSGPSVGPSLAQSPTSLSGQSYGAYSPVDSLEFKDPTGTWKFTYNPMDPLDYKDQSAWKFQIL

Chain of ELF4 (Q99607 whole entry): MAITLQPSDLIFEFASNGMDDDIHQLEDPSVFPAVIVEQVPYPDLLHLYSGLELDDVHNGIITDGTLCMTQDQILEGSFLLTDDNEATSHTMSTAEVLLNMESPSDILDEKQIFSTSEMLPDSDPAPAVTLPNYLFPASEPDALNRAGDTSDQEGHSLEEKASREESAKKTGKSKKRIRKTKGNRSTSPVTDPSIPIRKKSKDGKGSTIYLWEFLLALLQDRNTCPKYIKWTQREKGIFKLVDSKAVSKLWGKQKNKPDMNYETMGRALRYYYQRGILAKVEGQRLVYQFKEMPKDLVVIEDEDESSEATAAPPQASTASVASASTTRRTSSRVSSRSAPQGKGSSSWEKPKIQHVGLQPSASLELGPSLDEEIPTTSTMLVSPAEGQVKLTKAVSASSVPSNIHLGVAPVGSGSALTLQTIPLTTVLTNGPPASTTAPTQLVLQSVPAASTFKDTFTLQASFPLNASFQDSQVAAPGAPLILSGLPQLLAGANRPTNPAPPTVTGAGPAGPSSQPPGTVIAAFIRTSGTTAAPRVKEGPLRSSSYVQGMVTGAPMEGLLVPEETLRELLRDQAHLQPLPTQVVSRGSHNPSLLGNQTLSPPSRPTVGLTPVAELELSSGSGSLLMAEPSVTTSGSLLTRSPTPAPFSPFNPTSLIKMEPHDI
Chain of ELF1 (P32519 whole entry): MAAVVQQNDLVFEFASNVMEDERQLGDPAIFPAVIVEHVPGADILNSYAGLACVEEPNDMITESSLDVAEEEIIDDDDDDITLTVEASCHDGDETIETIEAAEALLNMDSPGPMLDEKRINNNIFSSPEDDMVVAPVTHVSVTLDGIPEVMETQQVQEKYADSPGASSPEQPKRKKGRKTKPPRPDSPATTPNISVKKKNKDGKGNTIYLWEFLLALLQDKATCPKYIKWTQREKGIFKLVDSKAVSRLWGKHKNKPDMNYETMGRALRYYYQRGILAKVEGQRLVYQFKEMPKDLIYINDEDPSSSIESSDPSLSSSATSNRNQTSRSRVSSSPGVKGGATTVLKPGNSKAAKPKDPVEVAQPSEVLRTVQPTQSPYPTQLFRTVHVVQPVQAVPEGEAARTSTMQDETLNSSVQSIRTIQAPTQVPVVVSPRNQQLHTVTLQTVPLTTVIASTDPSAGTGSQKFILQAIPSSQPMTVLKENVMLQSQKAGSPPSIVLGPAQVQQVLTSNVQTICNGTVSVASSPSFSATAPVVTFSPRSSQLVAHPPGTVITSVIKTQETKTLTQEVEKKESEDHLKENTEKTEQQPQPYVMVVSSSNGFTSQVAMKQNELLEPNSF

CCTAGG: the binding signal in the experiment with GABPA is 1.04 fold enrichment (6-mer frequency, TF over GST control); with ERG it was 1 fold enrichment (6-mer frequency, TF over GST control); with ELF1 it was 1.07 fold enrichment (6-mer frequency, TF over GST control); in the experiment with SPIC it was 1.1 fold enrichment (6-mer frequency, TF over GST control); with ELF4 it was 1.07 fold enrichment (6-mer frequency, TF over GST control); with ELK4 it was 1.04 fold enrichment (6-mer frequency, TF over GST control). Besides, the binding signal with ETV2 was 1.03 fold enrichment (6-mer frequency, TF over GST control); with ETV1, 1.02 fold enrichment (6-mer frequency, TF over GST control); in the experiment with ETV3L it was 1.03 fold enrichment (6-mer frequency, TF over GST control); with SPDEF, 1.02 fold enrichment (6-mer frequency, TF over GST control); in the experiment with ETV3, 1.1 fold enrichment (6-mer frequency, TF over GST control).

GCAGAT: the binding signal with SPIB is 1.02 fold enrichment (6-mer frequency, TF over GST control); with SPIC, 1 fold enrichment (6-mer frequency, TF over GST control); in the experiment with ELK4, 1.04 fold enrichment (6-mer frequency, TF over GST control); with ETV2 it was 1.17 fold enrichment (6-mer frequency, TF over GST control); with CRX, 1.21 fold enrichment (6-mer frequency, TF over GST control).

With TAAGGC, the binding signal with SPIC was 1.02 fold enrichment (6-mer frequency, TF over GST control); in the experiment with CRX, 1.52 fold enrichment (6-mer frequency, TF over GST control).

Values taken from article PMC7862700, “An all-to-all approach to the identification of sequence-specific readers for epigenetic DNA modifications on cytosine”.
